Screening results deposited in PubChem by Broad Institute.
Casp6 inh: caspase-6 (human) enzyme inhibition; AID 686996; 0.53% of 350,000 active; purified caspase-6, Z-VEID-R110 cleavage fluorescence; inhibition, % at 12.5 µM; P55212;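 active = mean inhibition across replicates at least about 35%, with every replicate also reaching that limit, limit read from the data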;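 note: 0% = median of neutral control wells and 100% = no fluorescence left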
Target sequence (P55212 24-179 limits assumed): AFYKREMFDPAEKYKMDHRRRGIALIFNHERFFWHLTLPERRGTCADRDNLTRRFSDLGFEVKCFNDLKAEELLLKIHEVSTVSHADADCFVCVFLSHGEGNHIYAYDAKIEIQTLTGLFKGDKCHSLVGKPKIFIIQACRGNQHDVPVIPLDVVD
Target sequence (P55212 194-293 limits assumed): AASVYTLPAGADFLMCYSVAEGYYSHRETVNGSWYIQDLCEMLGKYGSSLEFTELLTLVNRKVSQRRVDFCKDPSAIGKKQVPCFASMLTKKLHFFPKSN
SIRT5 inh: sirtuin-5 (human) deacylase inhibition. AID 652115. inhibition, % at 15 µM. Purified SirT5, succinyl-peptide AMC, trypsin-coupled fluorescence. 1.1% of 330,000 active. Q9NXA8; in the data active = inhibition above about 15%
Target sequence (Q9NXA8 whole entry, looked up): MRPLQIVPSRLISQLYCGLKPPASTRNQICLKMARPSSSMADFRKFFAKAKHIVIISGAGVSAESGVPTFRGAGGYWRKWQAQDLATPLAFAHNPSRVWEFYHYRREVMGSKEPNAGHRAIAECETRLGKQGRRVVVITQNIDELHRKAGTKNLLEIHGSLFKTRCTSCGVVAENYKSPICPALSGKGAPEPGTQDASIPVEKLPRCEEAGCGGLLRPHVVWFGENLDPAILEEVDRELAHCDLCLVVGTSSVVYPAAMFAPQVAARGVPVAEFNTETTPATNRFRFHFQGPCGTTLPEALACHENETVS
FGF22 binding-1: shifts melting point of recombinant human FGF22; activity (Tm shift, normalised), % at 9.99 µM; recombinant FGF22 thermal shift, SYPRO orange fluorescence; percent of sucrose octasulfate shift, DMSO zero; 1.5% of 340,000 active; AID 651658;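 active = mean Tm shift, scaled 0 neutral to 100 positive control, at about 1.3% or above, every replicate too, limit read from the data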
ERAP1 inh: ERAP1 (human) enzyme inhibition; inhibition, % at 10.7 µM; 0.15% of 340,000 active; Q9NZ08; recombinant ERAP1, Leu-AMC fluorescence, 60 min;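 active = mean replicate inhibition of at least 30%, or all replicates individually reaching that 30% level; inactive = mean below 30% and not every replicate reaching it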;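 note: 0% = neutral control wells and 100% = L-leucinethiol positive control wells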
FGF22 binding-2: binders of human FGF22 by thermal shift | recombinant FGF22 thermal shift, SYPRO orange fluorescence | thermal shift activity, °C (ΔTm) at 38 µM | shares compounds with FGF22 binding-1 | 2% of 1,000 active;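 active = fitted rise in melting shift crosses a set limit at or below the top valid dose tested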
SYPRO no-protein: counter-screen for FGF22 binders: compound-only thermal shift, no protein. shares compounds with FGF22 binding-1. compound-only SYPRO orange thermal shift counter-screen. AC50, µM (top dose mostly 38 µM). 2% of 1,000 active. AID 743019;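 active = rising signal whose fitted curve reaches the 0.54 level within the top valid dose, showing a melting point, actives reach about 13 µM in these data; inactive = the rest, including activity in the opposite direction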; note: value is where the raw curve crosses a fixed level and not half-maximal
An asterisk follows results filed as active; i = inactive; . = no result shown; ! = a repeat was not active; [ ] = dose if it differs, or a comment. Shown are actives, neighbours in structure and some others; about 3.1% of the full set was active somewhere.

SMILES	Casp6 inh	SIRT5 inh	FGF22 binding-1	ERAP1 inh	FGF22 binding-2	SYPRO no-protein
CCOC(=O)N1CCc2c(sc(NC(=O)C3COc4ccccc4O3)c2C(N)=O)C1 (stereo not given)	1	-3	29*	-3	-0.11	i
O=C(Nc1cccc(-c2cnc3ccccc3n2)c1)c1ccncc1	-4	1	1.3*	0	0.065	i
Cc1ccccc1-c1nn(-c2ccc(F)cc2F)cc1CNCC(C)O (stereo not given)	-2	-3	0	-2	.	.
COCC(=O)N(C)C[C@H]1Oc2cc(C#Cc3ccccc3)ccc2S(=O)(=O)N([C@H](C)CO)C[C@H]1C	-1	2	6.2*	-2	0.1[42 µM]	i
COc1cc(NC(=O)c2cnc(N)o2)cc(C(=O)Nc2cccc(C(F)(F)F)c2)c1	3	5	2.2*!	-1	0.14	i
COc1ccc(NC(=O)c2cccc(N3C(=O)C4C5C=CC(C5)C4C3=O)c2)c(OC)c1 (stereo not given)	2	2	0	0	.	.
Cc1cc(C)cc(C(=O)NCC(=O)N2CCN(c3cccc(Cl)c3)CC2)c1	1	-2	37*	2	0.15	i
CCn1c(=O)[nH]c(=O)c2c(N)c(C(=O)c3cc(F)ccc3F)sc21	1	3	28*	1	-0.096	i
CCC(=O)N1C[C@H](C)[C@H](OC)CN(C)C(=O)c2cc(NC(=O)C3CCCCC3)ccc2OC[C@H]1C	0	-5	0	-1	.	.
COc1ccc2cc(CCNC(=O)c3cc4ccccc4o3)c(=O)[nH]c2c1	3	0	1.8*	-1	-0.059	i
CCc1nc2ccc(C(=O)N3CCN(c4ccc(Cl)cc4)CC3)cc2nc1CC	-3	0	0	3	.	.
CC(/C=C1\SC(=S)N(C(C(=O)O)c2ccccc2)C1=O)=C\c1ccccc1 (stereo not given)	27	9	0	30*	.	.
CC(=O)Nc1ccc(S(=O)(=O)NCCc2c[nH]c3ccc(C)cc23)cc1	-2	0	1.4*	-3	0.079	i
COc1ccc(C(=O)N2C[C@H]3[C@@H](c4ccccc42)[C@@H](CO)N3C(=O)c2ccc(F)cc2)cc1	-7	-3	1.8*	1	0.061[42 µM]	i
C[C@H]1CN([C@@H](C)CO)S(=O)(=O)c2ccc(-c3ccncc3)cc2O[C@H]1CN(C)C(=O)Nc1ccc(C(F)(F)F)cc1	0	-2	2.0*	0	0.048	i
Cc1ccc(NC(=O)CN2c3cccc4cccc(c34)S2(=O)=O)cc1	0	-3	0	-2	.	.
CCN(CC)c1ccc(/C=N/NC(=O)c2c[nH]c3ccccc23)cc1	1	0	1.8*	-1	-0.099	i
O=C(O)CCCC(=O)N1CCc2cc(S(=O)(=O)NCc3ccccc3)ccc21	-1	4	0	-2	.	.
COc1ccc(-c2ccc(SCC(=O)c3cccs3)nn2)cc1	2	-2	.	2	.	.
C/C(=N\NC(=O)CNC(=O)c1ccncc1)c1ccc(C)cc1	1	0	1.6*	7	0.043	i
COc1cccc(CN(C)C[C@H]2OCc3ccccc3-c3c(n(C)c4ccccc34)C(=O)N([C@H](C)CO)C[C@@H]2C)c1	-4	0	.	-7	.	.
COc1cc(C2C(C#N)=C(N)Oc3n[nH]c(-c4cccnc4)c32)cc(Br)c1O (stereo not given)	1	2	1.8*	1	0.28	i
Cc1ccc(-c2c(C)n([O-])c3c([n+]2=O)CCCC3)cc1	-2	1	0	-5	.	.
COCC(=O)Nc1ccc2c(c1)[C@H]1C[C@H](CC(=O)N3CCCCC3)O[C@@H](CO)[C@H]1O2	.	.	0	.	.	.
O=S(=O)(Nc1cc(S(=O)(=O)N2CCOCC2)ccc1O)c1ccc2c(c1)OCCCO2	2	0	0	2	.	.
SMILES	Casp6 inh	SIRT5 inh	FGF22 binding-1	ERAP1 inh	FGF22 binding-2	SYPRO no-protein
C[C@@H]1CN([C@H](C)CO)C(=O)c2cc(NS(=O)(=O)c3cn(C)cn3)ccc2O[C@@H](C)CCCCO[C@@H]1CN(C)C(=O)c1ccncc1	1	-3	0	0	.	.
O=C(OCC(=O)c1ccc(Cl)s1)c1ccc2ccccc2n1	-7	-3	1.7*	2	0.031	i
C[C@@H]1CN([C@@H](C)CO)C(=O)c2cc(-c3cccc(F)c3)cnc2O[C@@H]1CN(C)C(=O)c1ccccn1	-2	-2	0	-2	.	.
CC(C)NC(=O)N1[C@H](CO)[C@H](c2ccccc2-c2ccc(F)cc2)[C@@H]1C#N	4	2	1.8*	0	0.22	i
COc1ccccc1S(=O)(=O)N(C)C[C@@H]1OCc2cn(nn2)CCCC(=O)N([C@@H](C)CO)C[C@@H]1C	2	-3	0	0	.	.
CS(=O)(=O)N1CC(=O)N2[C@H](CO)[C@@H](c3ccc(C#CCc4ccccc4)cc3)[C@H]2C1	1	-1	1.3*	4	0.098	i
O=C(c1ccc2c(c1)OCO2)N1CC(=O)N2[C@H](C1)[C@H](c1ccc(C#CCC3CCCC3)cc1)[C@@H]2CO	4	24*	2.3*	0	0.049	i
CCOc1ccc(/C=C/c2c([N+](=O)[O-])c(=O)n(C)c(=O)n2C)cc1	1	0	0	6	.	.
CC(=O)c1c(C)nc(-c2ccc(OCC(=O)Nc3ccc(F)cc3)cc2)n1O	2	3	2.3*	1	-0.14	i
Cc1ccccc1-c1cnc2c(c1)C(=O)N([C@H](C)CO)C[C@@H](C)[C@@H](CN(C)CC1CCOCC1)O2	5	-3	0	-1	.	.
O=C(NC(=O)c1csnn1)Nc1ccccc1Cl	61*	-1	0	0	.	.
CC(C)C#Cc1ccc([C@@H]2[C@H](CO)N3C(=O)CN(C(=O)C4CCCCC4)C[C@@H]23)cc1	6	24*	1.2*	-1	0.34	i
O=C(CCc1nnc(CCCCc2ccccc2)o1)NCCc1cccnc1	0	-3	0	0	.	.
O=C(Cc1ccc(Cl)cc1)Nc1cccc2ncccc12	-1	-1	0	.	.	.
CCN(CC)S(=O)(=O)c1ccc(C(=O)NCC(=O)N/N=C/c2ccccc2OC)cc1	-1	2	0	1	.	.
CO[C@H]1CN(C)C(=O)c2cc(NC(C)=O)ccc2OC[C@H](C)N(Cc2cncnc2)C[C@@H]1C	1	-1	0	-5	.	.
CO[C@H]1CN(C)C(=O)c2ccc(NS(=O)(=O)c3cccc(Cl)c3)cc2OC[C@@H](C)NC[C@@H]1C	-1	-2	0	3	.	.
